In PubChem BioAssay AID686978 (National Center for Advancing Translational Sciences (NCATS), 2013):
Screen size: about 420,000 compounds; about 64,000 (15%) were called active. Not shown: some 27% with an inconclusive outcome. The call rests on the fitted dose curve; in most records, active means well fitted inhibition curve with a large enough effect; inconclusive means small, poorly fitted or top-dose-only effect; inactive means flat fitted curve, though single readings scatter. These entries were drawn from the full list. Entries that show only a call come without a potency.

Assay: qHTS for Inhibitors of human tyrosyl-DNA phosphodiesterase 1 (TDP1): qHTS in cells in absence of CPT; further: nearly all actives have a fitted effect of over 55% in size
Conditions: DT40 Tdp1-/- hTDP1 cells, no CPT, ATP luminescence, 48 h; activity change, negative = growth inhibition: at 46.2 µM (top of the series)
Outline: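 Stably hTDP1-transfected Tdp1-null chicken DT40 cells were treated with library compounds minus camptothecin and grown for at least 48 hr at 37 °C, after which cellular ATP was quantified by luminescence.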
Potency means the concentration at half of the fitted maximal effect.

SMILES	Potency
O=C(CN1CCN(Cc2ccc(F)cc2Cl)C1=O)NCc1cccs1	inactive
O=C(c1ccccc1F)N1CCN(S(=O)(=O)c2ccc(Br)cc2)CC1	inactive
CN(C)C(=O)c1cc(Br)ccc1Cl	inactive
CCCCCN(C(=O)CCC(=O)OCC(=O)NC1CCC(C)CC1)c1c(N)n(CCCC)c(=O)[nH]c1=O (stereo not drawn)	inactive
CC1COc2ccccc2N1C(=O)c1ccc(F)cc1 (stereo not drawn)	inactive
OC(CBr)C[n+]1cccc2cc(Br)ccc21 (stereo not drawn)	11.2 µM (active)
O=C(Nc1cc(S(=O)(=O)N2CCOCC2)ccc1Cl)c1cc(=O)c2ccccc2o1	20.6 µM (active)
Cc1cccc(OCC(=O)Nc2ccccc2F)c1	inactive
CCCNC(=O)c1ccc(N2CCC3(CC2)CC(c2ccc(Cl)cc2)=NO3)c([N+](=O)[O-])c1	20.6 µM (active)
COc1cc(NC(=O)c2ccc(CNc3c(N4CCCC4)c(=O)c3=O)cc2)cc(OC)c1OC	inactive
COc1ccc(NC(=O)C2CCCN(S(=O)(=O)c3cccc4cccnc34)C2)cc1OC (stereo not drawn)	inactive
CCOC(=O)C1C(C)C(C(C)(C)C)N(S(=O)(=O)c2ccc(C)cc2)C1c1ccccc1 (stereo not drawn)	16.4 µM (active)
Cc1ccc2[nH]c3c(=O)n(Cc4ccccn4)cnc3c2c1	inactive
O=C(N/N=C/c1ccc2c(c1)OCO2)c1ccc(Cn2cc([N+](=O)[O-])cn2)o1	inactive
COc1cc(NC(=O)c2cccs2)ccc1NC(=O)c1ccccc1Cl	inactive
O=C(Nc1ccccc1-c1ccccc1)c1cccs1	23.1 µM (active)
CCCCc1ccc(S(=O)(=O)NC(=O)C2(C)CCN2C(=O)c2c(C)noc2C)cc1 (stereo not drawn)	inactive
COc1cc2c(cc1OC)C(COc1ccc(F)cc1)N(C(=O)c1ccccc1F)CC2 (stereo not drawn)	16.4 µM (active)
CCC(=O)Nc1ccc(C(=O)Nc2ccc3c(c2)C(=O)N(CC2CCCO2)C3=O)cc1 (stereo not drawn)	inactive
N/C(=N\OC(=O)/C=C/c1ccccc1)c1ccc(Br)cc1	inactive
O=C(CSc1nnc(-c2cccnc2)n1Cc1ccco1)c1ccc(Cl)cc1	25.9 µM (active)
CC(NC(=O)Nc1ccc2c(c1)OCO2)c1ccncc1 (stereo not drawn)	inactive
CCc1nnc(NC(=O)CSCc2cc(=O)n3cc(C)sc3n2)s1	inactive
Cc1cc2nc(-c3ccc(Cl)cc3)c(Cc3cccc(F)c3)n2c(C)c1Br	23.1 µM (active)
COc1ccccc1C(=O)NC(=S)Nc1ccc(N2CCOCC2)cc1	0.206 µM (active)
COc1ccc(-c2nc3n(c(=O)c2C#N)CCS3)c(OC)c1	inactive

SMILES	Potency
O=C(CSc1nnc(-c2ccccn2)n1-c1ccccc1)Nc1ccc2c(c1)OCO2	inactive
Cc1ccccc1-n1cc(CNC(=O)CC2C(=O)NCCN2C/C=C/c2ccccc2)cn1 (stereo not drawn)	inactive
C=CCn1c(CCNC(=O)c2cccs2)n[nH]c1=S	inactive
O=C(NCc1cccnc1)C(=O)Nc1nc(-c2ccccc2)cs1	inactive
C=CCn1c(COc2cccc3cccnc23)nnc1SCC(=O)OC	inactive
Nc1nc(SCc2ccccc2Cl)n[nH]1	inactive
CCCCS(=O)c1snnc1C (stereo not drawn)	inactive
CC(C)OCCCNC(=O)CN1C(=O)/C(=C/c2ccccc2F)Oc2ccccc21	10.3 µM (active)
O=C(COC(=O)Cn1[nH]c(=O)c2ccccc2c1=O)Nc1c(Cl)cccc1C(F)(F)F	inactive
C=CCN(C(=O)Nc1ccc2oc(C)nc2c1)c1ccccc1	20.6 µM (active)
CCSc1nc2c(c(=O)[nH]1)C(c1cccnc1)C(C(=O)OC(C)C)=C(C)N2 (stereo not drawn)	inactive
CCN(c1ccccc1)S(=O)(=O)c1cccc(C(=O)O)c1	inactive
CC(=O)N1C[C@@H](CO)[C@@H](N(C)C(=O)c2ccco2)C[C@H]1c1ccccc1	inactive
COc1ccc(/C(O)=C2/C(=O)C(=O)N(CCCN(C)C)C2c2ccccc2)cc1OC (stereo not drawn)	inactive
O=S(=O)(NCc1ccccc1Cl)c1cnc[nH]1	inactive
Cc1ccc(S(=O)(=O)N(CCCN(C)C)Cc2ccc3c(c2)OCO3)cc1	inactive
C=CCNC(=S)/N=c1/ccccn1Cc1ccccc1	1.84 µM (active)
Cc1ccc(NC(=O)c2ccn(C(=O)Nc3ccccc3)n2)c(C)c1	inactive
C#CCN(C[C@H]1[C@H](OC(=O)NC2CCCC2)[C@H](OC(=O)NC2CCCC2)C[C@H]2C(=O)N(c3ccccc3)C(=O)[C@@H]12)S(=O)(=O)c1ccc(C)cc1	inactive
CCc1c(C)sc(NC(=O)OC)c1C(=O)N1CCOCC1	inactive
Cc1ccccc1NC(=O)C1CCCN(C(=O)NCc2ccccc2)C1 (stereo not drawn)	inactive
COc1ccc([C@H]2CC(=O)C=C(c3ccc(C)cc3)C2)cc1	inactive
CC(NC(=S)Nc1ccccc1)C1COc2ccccc2O1 (stereo not drawn)	inactive
Oc1ccc(-c2nnc(Nc3ccccc3)c3ccccc23)cc1	inactive
Cc1nc2cnc(N3CCN(C)CC3)nc2n(C[C@H]2CCCO2)c1=O	inactive
Cc1ccc(S(=O)(=O)CC(=O)Nc2nnc(C)s2)cc1	inactive

SMILES	Potency
COc1ccc(S(=O)(=O)N2CCCC2CNC(=O)C(=O)NC2CC2)cc1 (stereo not drawn)	inactive
CCOc1ccc(Oc2nc(C)cc(OC)n2)nn1	inactive
S=C(NCCc1ccccc1)N1CCCCC1	inactive
CCOC(=O)c1c(N)sc2c1CCCC2=O	inactive
Cc1ccc(NC(=O)CCOc2ccccc2)cc1S(=O)(=O)Nc1ccccc1Cl	inactive
Cc1cccc(N2O[C@H]3C=CC2CCCC3)n1	inactive
CNC(=O)C(NC(=O)c1ccccc1)=C(C)C	inactive
CCn1c(SCC(=O)NCC2CCCO2)nc2ccccc21 (stereo not drawn)	inactive
Cc1ccc(S(=O)(=O)N2CCCCC2)cc1NC(=O)CCNC(=O)c1ccccc1Cl	inactive
COc1ccc(C(=O)Oc2cc(/C=N/NS(=O)(=O)c3ccc(C)cc3)ccc2OC)cc1	inactive
O=C(O)CCC(=O)N(Cc1ccco1)c1nc(-c2ccccc2)cs1	inactive
CC1(C(=O)NCc2ccc3c(c2)OCO3)CCN1C(=O)Cc1cccs1 (stereo not drawn)	inactive
CC(C)c1nc(SCC(=O)Nc2cccc(C(=O)O)c2)c2c3c(sc2n1)CCCC3	inactive
Nc1nc(Br)c2ccccc2c1-c1ccc(F)cc1	inactive
O=C(Nc1ccc(C2CC2(Cl)Cl)cc1)c1cccc([N+](=O)[O-])c1 (stereo not drawn)	18.4 µM (active)
O=C(COc1ccccc1F)Nc1nc(-c2ccccn2)cs1	4.61 µM (active)
O=[N+]([O-])c1ccc2nc(-c3ccccn3)[nH]c2c1	1.16 µM (active)
Cc1[nH]c2ccc(S(N)(=O)=O)cc2c1C	inactive
Cc1ccc(SCc2c(C(=O)N/N=C/c3cccnc3)nnn2-c2nonc2N)cc1	inactive
CCOC(=O)/C(N=Nc1cc(C(=O)O)cc(C(=O)O)c1)=C(\O)CCl	inactive
Cc1ccc(N(Cc2cc(=O)[nH]c3ccccc23)C(=O)CCl)cc1	2.31 µM (active)
CC(=O)c1sc(N2C(=O)c3oc4ccccc4c(=O)c3C2c2ccc(C)cc2)nc1C (stereo not drawn)	inactive
CC(=O)Nc1nc(C)c(-c2csc(Nc3ccc(S(N)(=O)=O)cc3)n2)s1	inactive
O=C(CCn1nnnc1CN1CCOCC1)N1CCC(c2ccccc2Cl)C1 (stereo not drawn)	inactive
COc1ccc(-n2cnnc2SCC(=O)Nc2cccc(S(N)(=O)=O)c2)cc1	inactive
O=C(c1cc(-c2ccc(Cl)s2)nc2ccccc12)N1CCOCC1	inactive

SMILES	Potency
N#Cc1ccc(C(=O)Nc2nc(-c3cccs3)c(C(=O)C(F)(F)F)s2)cc1	1.3 µM (active)
O=C(Nc1ccc(NC(=O)c2cccs2)cc1)c1ccc2ccccc2c1	inactive
Cc1ccc(C(=O)NC(=S)Nc2ccc3[nH]c(=O)[nH]c3c2)cc1C	inactive
Cc1nn(Cc2ccc(F)cc2)c(C)c1NC(=O)c1cc(CC(C)C)on1	20.6 µM (active)
Cc1ccccc1N/N=C/c1ccc(N2CCOCC2)cc1	inactive
COc1cc(OC)cc(C(=O)N[C@H](C(=O)Nc2nc3ccccc3[nH]2)C(C)C)c1	2.59 µM (active)
CC(=O)CCS(=O)(=O)c1ccc(C)c(C)c1	29.1 µM (active)
O=C(CC1NCCNC1=O)Nc1cc(Cl)cc(Cl)c1 (stereo not drawn)	inactive
COC(=O)c1cc(OC)c(OC)cc1NC(=O)C1CCCO1 (stereo not drawn)	inactive
CN1CCN(C(CNC(=O)c2ccccc2F)c2ccc3c(c2)OCO3)CC1 (stereo not drawn)	inactive
O=c1c2ccccc2ncn1CCc1ccncc1	inactive
O=C(c1ccncc1)N1CCN(S(=O)(=O)c2cccc([N+](=O)[O-])c2)CC1	inactive
CCC(=O)N(CCc1ccccc1)Cc1cc2cc(C)ccc2[nH]c1=O	inactive
CC1(C)CC(=O)C(N=Nc2c(F)cccc2F)=C(O)C1	inactive
COc1ccc(-c2nc3c(c(SCC(=O)Nc4ccc(C(=O)O)cc4)n2)Cc2ccccc2O3)cc1	inactive
O=c1cc(CCl)nc2scc(-c3ccccc3)n12	16.4 µM (active)
COc1ccc(C2=NOC3(CC(=O)N(c4ccc(Cl)cc4)C3=O)C2)c(OC)c1 (stereo not drawn)	inactive
COCCCN1C(=O)c2ccc(C(=O)OCC(=O)NCc3ccccc3OC)cc2C1=O	inactive
CCOc1cc(N2CCOCC2)c(OCC)cc1NC(=O)c1cc(C)nc2ccccc12	14.6 µM (active)
COc1ccc(-c2nnc(NC(=O)CS(=O)(=O)c3ccc(Cl)cc3)o2)c(OC)c1	inactive
COc1ccc(OC)c(S(=O)(=O)Nc2ccccc2F)c1	inactive
CCCn1nc(C(=O)NNC(=O)CCOc2ccccc2OCC)c2ccccc2c1=O	inactive
CC1(C)CCSC(/C=C/c2ccccc2)=N1	4.61 µM (active)
CCOC(=O)[C@]12CCCC=C1N(CCC1=CCCCC1)C(=O)[C@H](CC(=O)N1CCSCC1)C2	16.4 µM (active)
CCN(CC)CCCNC(=O)CCn1nc(-c2ccc(Cl)cc2)ccc1=O	inactive
